We go through 18 compounds from PubChem BioAssay (NCI).

Structures are written as SMILES. The panel holds about 79,000 compounds, 15% with a hit somewhere; the sample as a whole holds those more often. Active and inactive are the calls of the source. No stated cut-off is given here; in the data, active means growth inhibition above about 70%; inactive means the rest.

The experiment can be described thus: NCI Yeast Anticancer Drug Screen. Data for the rad50 strain (AID 155).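 Further: 0% = growth of vehicle-only cultures of the same strain.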 The conditions noted are these: S. cerevisiae rad50 strain growth inhibition; at 50.0 µM; hits give high values. In short, it runs like this: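 Inhibition values express reduced yeast growth in compound-treated cultures relative to vehicle-treated controls.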
`COC1CC(NC(=O)c2ccccc2)C(O)C(C)O1` (stereo not drawn): the growth inhibition is 8.65% (inactive).
For the compound `C1CCN=C(N2CCCCCC2)CC1`, the growth inhibition is -16.9% (inactive).
In the case of `O=C(O)CC1(c2ccccc2)CCCCC1`, the growth inhibition was -1.1% (inactive).
Turning to `C#CC(C)(C)Oc1cc(O)c2c(=O)c3ccccc3n(C)c2c1`, the growth inhibition was -7.9% (inactive).
Consider `O=C(CCSC(=S)Nc1ccc(Cl)cc1)NNc1ccccc1`, for which the growth inhibition is 1.8% (inactive).
As to `CCCCCCCCCCCCSC1=C(OC)C(=O)C(OC)=C(OC)C1=O`, the growth inhibition is 33.5% (inactive).
As for `CC1=C(O)c2cc3c(cc2C(=O)C1=O)OCO3`, the figure is -21.5% (inactive); as for `Cc1ccc(-c2nc(-c3nccc4ccccc34)oc2-c2ccccc2)cc1`, -6% (inactive); as for `CCCN(CCN(CC)CC)C(=O)N(CC)CC`, -11% (inactive).
Consider `C=CCOC(=O)NC(CCC(=O)OC)C(=O)O` (stereo not drawn), for which the growth inhibition is -0.5% (inactive).
Next, `O=C1CCC(=O)N1Cc1ccccc1N=[N+]([O-])c1ccccc1CN1C(=O)CCC1=O`: -37.2% (inactive); `CC12CC(=O)C3C(CCC4=CC(=O)CCC43C)C1CC=C2CC(=O)O` (stereo not drawn): -4.8% (inactive); `CC(C)C(=O)/C=C/c1ccc(Br)cc1`: 29.9% (inactive).
As for `O=C(O)C1CC=CCC1C(=O)Nc1cccc(O)c1` (stereo not drawn), the figure is -16.9% (inactive); as for `Cc1ccc(S(=O)(=O)Nc2ccc(O)cc2)cc1`, -11.2% (inactive).
Consider `Cc1cc(/C=N/NC(=O)c2ccccc2NC(=O)c2ccccc2Cl)ccc1O`, for which the growth inhibition was 20.6% (inactive).
On to `COc1ccc(N2NC(c3ccccc3)(c3ccccc3)C(C)C2=O)cc1` (stereo not drawn), for which the growth inhibition is 48.2% (inactive).
Next, `Fc1ccccc1/C=C/c1cnnc2ccccc12`: 19.9% (inactive).
